A selection: hits, their analogues and other compounds. The true share with any hit is near 9.3%.
HCMV inh: human cytomegalovirus inhibition; 4.5% of 410,000 active; HFF cells, HCMV-luciferase reporter, 72 h; stronger effect = lower value; activity change, negative = inhibition, % at 57.5 µM; in the data active = activity change below about -60%; inconclusive = no clear call, values can overlap the other calls; inactive = above about -39%
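Screen run at 2 compound doses on HFFs infected with reporter HCMV, MOI 1 PFU/cell. Luciferase activity from cell lysates at 72 h post infection gave inhibition relative to buffer-only and Salinomycin wells.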
VACV Venus inh: vaccinia inhibition (Venus reporter) | Vaccinia virus Venus reporter expression, fluorescence | Potency, µM (highest dose often 36.5 µM), for inactives: at the highest dose activity change, negative = inhibition, most hits filed as inhibitors | 0.46% of 330,000 active; calls by dose curve; tested in A549 cells; note: potency is the fitted concentration of half-maximal effect; nearly all actives have a fitted effect of over 30% in size
VACV mCherry inh: vaccinia inhibition (mCherry reporter); Vaccinia virus mCherry reporter infection, fluorescence; Potency, µM (highest dose often 36.5 µM), for inactives: at the highest dose activity change, negative = inhibition, actives largely listed as inhibitors; 0.63% of 310,000 active; AID 720579; calls by dose curve; tested in A549 cells; note: potency is the fitted concentration of half-maximal effect; nearly all actives have a fitted effect of over 35% in size
HCV inh: HCV inhibition | Huh7.5.1 HCVcc-Cre infection, luciferase reporter, 44 h | 3.4% of 340,000 active | AID 651820 | Potency, µM (top dose mostly 41.8 µM), without a hit: top-dose activity change, negative = inhibition, hits mostly inhibitors; note: potency is the fitted concentration of half-maximal effect
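Whole-lifecycle infectious HCVcc-Cre system; cells 1,000/well, compound then virus (~0.5 moi) added 4 h after plating, 44 h culture. Luciferase read 15 sec following 15 min substrate incubation, room temp.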
FMDV inh: antivirals against foot and mouth disease virus | Potency, µM (top dose mostly 57.9 µM), without a hit: at the top dose activity change, negative = inhibition, most hits filed as inhibitors | 1.2% of 410,000 active | FMDV antiviral cell-based qHTS | AID 1159524; calls by dose curve; tested in HEK293T cells; note: read-out not given here; potency is the fitted concentration of half-maximal effect; nearly all actives have a fitted effect of over 45% in size
Sm TGR inh: inhibitors of Schistosoma mansoni thioredoxin glutathione reductase | Q962Y6 | purified TGR, DTNB reduction, TNB absorbance 405 nm | Potency, µM (top dose mostly 114 µM), for the others: at the highest dose activity change, negative = inhibition, usual class: inhibitors | 3% of 360,000 active | AID 485364; note: potency is the fitted concentration of half-maximal effect; nearly all actives have a fitted effect of over 60% in size
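First, TGR (20 nM dispensed) and NADPH were mixed with compound. Second, a 15 min room-temperature incubation followed. Third, further NADPH and then DTNB were added to start the reaction. Finally, TNB absorbance was monitored kinetically.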
An asterisk follows results filed as active; i = inactive; ? = inconclusive; / = no result shown; [ ] = remark or other dose. Unless noted, calls come from the whole dose curve; as a rule, active = well fitted curve in the direction sought with a large enough effect; inconclusive = small, poorly fitted or top-dose-only effect, or another doubt; inactive = no such curve, though single readings can be large; an effect the other way counts as inactive or inconclusive. % is set by controls: 0 for no effect and ±100 for the full control effect.

SMILES	HCMV inh	VACV Venus inh	VACV mCherry inh	HCV inh	FMDV inh	Sm TGR inh
CCOc1ccccc1NC(=O)CCCCCN1C(=O)[C@@H]2Cc3ccccc3CN2C1=O	-19	/	/	?	?	0%
Cc1ccc2c(c1)[C@H]1OCC[C@H]1[C@@H](c1ccncc1)N2	17	1%	-3%	11%	0%	1%
Cc1cc(C)n2cc(CSCc3ccco3)nc2n1	-15	-8%	i	-1%	-2%	40µM*
CCCN1C(C(=O)c2ccccc2)=C(OC(=O)C(C)(C)C)c2ccccc2S1(=O)=O	-89*	?	?	/	-15%	2%
Cc1ccc([N+](=O)[O-])cc1S(=O)(=O)Nc1cccc(S(=O)(=O)NC2=NCCC2)c1	60	-11%	-1%	11%	39%	/
COc1ccc(NS(=O)(=O)c2cc(NC(=O)c3cccs3)ccc2N2CCCC2)cc1	-97*	-14%	-26%	?	80%	-2%
CCC1CCCCN1Cc1c(O)ccc2c(=O)c(-c3ccccc3OC)coc12 (stereo unspecified)	0	/	/	-3%	-18%	/
O=C(O)CCc1ccc(-c2ccccc2)n1Cc1ccco1	37	2%	-11%	-3%	12%	32µM*
Cc1cc(C)nc(Sc2nc(Nc3ccccc3)nc(Sc3nc(C)cc(C)n3)n2)n1	-72*	?	?	?	-11%	-10%
O=C(O)CCc1ccc(-c2ccc(F)cc2)n1Cc1ccco1	36	-5%	i	11%	2%	50µM*
FC(F)(F)c1ccc(/C=N/n2c(COc3ccccc3)n[nH]c2=S)cc1	-66*	-22%	-9%	1%	-15%	-15%
COc1ccccc1N(C)S(=O)(=O)c1ccc(C(=O)NCC(c2ccco2)N2CCCCC2)cc1 (stereo unspecified)	-18	/	/	22µM*	-16%	/
COc1ccc(Nc2nc(-c3ccccc3)nc3ccccc23)c(OC)c1	?	-10%	?	2µM*	-17%	2%
CC(C)C[C@H](NC(=O)C1CCN(S(=O)(=O)c2ccccc2)CC1)C(=O)NCc1cccnc1	-19	-7%	-7%	26%	2%	3%
O=C(Cc1ccccc1)NC1CCN(Cc2ccccc2)CC1	-62*	-9%	-9%	-21%	-11%	56%
Cc1ccc2cc(CN(CC3CCCO3)S(=O)(=O)c3ccccc3)c3nnnn3c2c1 (stereo unspecified)	0	-12%	-15%	?	51%	7%
CCN(c1cccc(C)c1)S(=O)(=O)c1cc(CN2C(=O)c3cccnc3C2=O)ccc1OC	11	/	/	17%	17%	-11%
Cc1cc(C(=O)NCCC2=CCCCC2)c(C)o1	107	/	/	9%	1%	22µM*
CN(C)S(=O)(=O)c1ccc(C(=O)OCCc2ccccc2)cc1	45	2%	-12%	9%	46%	-4%
C=C1CCN([C@H](C(=O)NCc2ccc(Cl)cc2)C(C)C)S(=O)(=O)c2ccccc21	6	-18%	i	17%	-18%	12%
CN(Cc1ccco1)c1ncnc2ccc(-c3ccc4c(ccn4C)c3)cc12	-99*	/	/	/	-27%	-8%
Cc1ccccc1C(=O)Nc1c(-c2cccs2)c(=O)c2ccccc2n1C	19	/	/	7%	-6%	1%
COc1cc(=O)n2c(c1C(=O)N(C)Cc1nonc1C)CCN(Cc1ccccc1Cl)CC2	/	4%	-7%	/	-14%	/
O=C(COc1ccc(Cl)cc1)Nc1ncc([N+](=O)[O-])s1	-61*	10µM*	11µM*	?	-46%	-31%
CC(C)Sc1ncc(Cl)c(C(=O)N(Cc2ccc(F)cc2)C2CCS(=O)(=O)C2)n1 (stereo unspecified)	9	-3%	-3%	/	-26%	-7%
COc1ccc(CCNC(=O)C(=O)NCC2CCCN2S(=O)(=O)c2ccccc2)cc1OC (stereo unspecified)	-4	-24%	-29%	?	22µM*	-1%
COc1ccc2c(c1)c1ncn(CCN3CCCC3)c(=O)c1n2C	88	/	/	?	-3%	4%
Cc1ccc(S(=O)(=O)N/N=C\c2ccccc2OCc2ccccc2)cc1	-74*	?	-27%	?	/	12%
